What all share (experiment): NCI-60 one-dose screen, 48 h (100 = growth as untreated, 0 = no growth, -100 = all killed)
The test system of one assay is HCT-15 colon. The note with it: 10 µM unless noted.
A further assay concerns HT29 colon. The note with it: 10 µM unless noted.
The subject of another assay is SNB-75 CNS. The note with it: 10 µM unless noted.
In another assay the test system is SNB-19 CNS. The note with it: 10 µM unless noted.
The test system of the next assay is U251 CNS. The note with it: 10 µM unless noted.
For another assay, the system named is PC-3 prostate. The note with it: 10 µM unless noted.
The next assay deals with SK-MEL-5 melanoma. The note with it: 10 µM unless noted.
The subject of the next assay is UACC-62 melanoma. The note with it: 10 µM unless noted.
In a further assay the test system is LOX IMVI melanoma. The note with it: 10 µM unless noted.
The subject of another assay is SK-MEL-28 melanoma. The note with it: 10 µM unless noted.
A further assay relates to SK-MEL-2 melanoma. The note with it: 10 µM unless noted.
For another assay, the system named is EKVX NSCLC. The note with it: 10 µM.
In a further assay the test system is SN12C renal. The note with it: 10 µM unless noted.
A further assay deals with UO-31 renal. The note with it: 10 µM unless noted.
In a further assay the test system is TK-10 renal. The note with it: 10 µM unless noted.
The subject of another assay is ACHN renal. The note with it: 10 µM unless noted.
A further assay has as its system CAKI-1 renal. The note with it: 10 µM unless noted.
For another assay, the system named is A498 renal. The note with it: 10 µM unless noted.
Another assay has as its system CCRF-CEM leukemia. The note with it: 10 µM.
Another assay relates to MOLT-4 leukemia. The note with it: 10 µM unless noted.

Compounds without any hit were thinned out: in the full panel of roughly 83,000, 20% have a hit.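 Cell lines were cultured in 96-well plates, exposed to a single compound concentration, and assessed for percent growth 48 hours later.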 Values without a mark were called inactive. Activity calls are given as the source filed them. Rule for the calls: active = growth percent below 10; inactive = the rest.

For `CCOC(=O)CSSCC(=O)OCC`, the growth in the assay with HCT-15 colon was 102%; in the assay with HT29 colon, 112%; with SNB-75 CNS, 94.4%; with SNB-19 CNS, 108%; in the assay on U251 CNS it was 98.4%; in the assay on PC-3 prostate, 100%. For the same compound, the growth in the assay with SK-MEL-5 melanoma was 99.8%; with UACC-62 melanoma, 98.4%; in the assay with LOX IMVI melanoma, 111%; in the assay with SK-MEL-28 melanoma, 107%; in the assay with SK-MEL-2 melanoma, 111%; in the assay with EKVX NSCLC, 105%. Moreover, the growth with SN12C renal was 103%; in the assay on UO-31 renal, 100%; with TK-10 renal, 103%; in the assay on ACHN renal, 103%; with CAKI-1 renal, 97.5%; with A498 renal, 118%. The growth with CCRF-CEM leukemia is 95.9%; in the assay with MOLT-4 leukemia it was 90.3%.

As for `COc1ccc2c(N)ncc(C#Cc3cc(C(=O)Nc4ccc(CN5CCN(C)CC5)c(C(F)(F)F)c4)cnc3C)c2c1`, the growth is -76.2% (active) with HCT-15 colon; -78.3% (active) with HT29 colon; -11.1% (active) with SNB-75 CNS; -82.2% (active) in the assay on SNB-19 CNS; -92.2% (active) with U251 CNS; -69.4% (active) in the assay with PC-3 prostate. Also, the growth is -51.4% (active) with SK-MEL-5 melanoma; 28.2% in the assay on UACC-62 melanoma; -71.4% (active) with LOX IMVI melanoma; -80.2% (active) with SK-MEL-28 melanoma; -15.4% (active) with SK-MEL-2 melanoma; -1.21% (active) in the assay on EKVX NSCLC. The growth in the assay with SN12C renal is -45.4% (active); with UO-31 renal, -45.1% (active); in the assay on TK-10 renal, -60.2% (active); in the assay on ACHN renal, -78.5% (active); with CAKI-1 renal it was 39.9%; in the assay with A498 renal it was 15.4%. Besides, the figures for the growth with CCRF-CEM leukemia and in the assay with MOLT-4 leukemia were -25.4% (active) and -36.6% (active), respectively.

Consider `O=C(/C=C\c1ccccc1Cl)c1ccccc1`, for which the growth in the assay with HCT-15 colon is 89.9%; in the assay on HT29 colon it was 92.3%; with SNB-75 CNS, 86.7%; in the assay with SNB-19 CNS, 94.9%; in the assay with U251 CNS, 79.3%; in the assay on PC-3 prostate, 93.8%. The growth is 92.2% in the assay on SK-MEL-5 melanoma; 89.7% in the assay with UACC-62 melanoma; 82.1% with LOX IMVI melanoma; 110% with SK-MEL-28 melanoma; 128% with SK-MEL-2 melanoma; 96.4% with EKVX NSCLC. Also, the growth with SN12C renal was 102%; with UO-31 renal it was 71.5%; with TK-10 renal it was 111%; in the assay with ACHN renal, 92.5%; with CAKI-1 renal it was 90.8%; in the assay with CCRF-CEM leukemia it was -16.3% (active).

Consider `OC(c1ccccc1)(c1ccccc1)C(F)(F)F`, for which the growth with HCT-15 colon was 107%; in the assay with HT29 colon it was 103%; in the assay with SNB-75 CNS, 111%; in the assay with SNB-19 CNS, 113%; in the assay with U251 CNS, 109%; in the assay with PC-3 prostate, 88.4%. Moreover, the growth is 109% in the assay with SK-MEL-5 melanoma; 102% in the assay with UACC-62 melanoma; 105% in the assay with LOX IMVI melanoma; 117% with SK-MEL-28 melanoma; 97.7% in the assay on SK-MEL-2 melanoma; 102% in the assay on EKVX NSCLC. Besides, the growth is 94.9% in the assay with SN12C renal; 98.1% with UO-31 renal; 95.7% in the assay with TK-10 renal; 94.8% in the assay with ACHN renal; 97.8% in the assay with CAKI-1 renal; 84.7% in the assay with CCRF-CEM leukemia. In the assay with MOLT-4 leukemia, the growth is 102%.

In the case of `Cc1nc(NC(=S)Nc2ccc(F)cc2)sc1C(=O)NNC(=S)Nc1ccc(F)cc1`, the growth with HCT-15 colon is 61.9%; in the assay on HT29 colon, 61.7%; with SNB-75 CNS, 113%; in the assay with SNB-19 CNS it was 76.9%; with U251 CNS, 53.1%; in the assay with PC-3 prostate it was 52.1%. The growth was 48.8% with SK-MEL-5 melanoma; 36.9% with UACC-62 melanoma; 70.6% in the assay with LOX IMVI melanoma; 78% in the assay on SK-MEL-28 melanoma; 3.22% (active) in the assay with SK-MEL-2 melanoma; 63.2% with EKVX NSCLC. In addition, the growth is 71.8% with SN12C renal; 38.7% in the assay on UO-31 renal; 43.5% with TK-10 renal; 65.3% with ACHN renal; 101% in the assay with CAKI-1 renal; 40.1% in the assay with CCRF-CEM leukemia. Further, the growth in the assay with MOLT-4 leukemia was 36.5%.

Consider `COC(c1ccccc1)C(Br)C(=O)c1ccccc1` (stereo not drawn), for which the growth with HCT-15 colon is 90.7%; with HT29 colon it was 106%; with SNB-75 CNS it was 86.5%; in the assay with SNB-19 CNS it was 96.3%; in the assay on U251 CNS, 95.1%; in the assay with PC-3 prostate, 91.3%. Also, the growth in the assay with SK-MEL-5 melanoma is 94.1%; in the assay with UACC-62 melanoma, 84.9%; in the assay on LOX IMVI melanoma, 97.8%; in the assay on SK-MEL-28 melanoma, 102%; with SK-MEL-2 melanoma, 95.7%; in the assay with EKVX NSCLC it was 103%. The growth in the assay with SN12C renal is 94.3%; in the assay with UO-31 renal it was 75.8%; in the assay on TK-10 renal, 91.5%; in the assay on ACHN renal it was 94.6%; in the assay with CAKI-1 renal it was 85%; in the assay on CCRF-CEM leukemia, 69.9%. The growth in the assay with MOLT-4 leukemia was 98%.

Consider `O=C1/C(=C\c2cn(-c3nc(N4CCOCC4)nc(N4CCOCC4)n3)c3ccccc23)c2ccccc2N1c1c(Cl)cccc1Cl`, for which the growth in the assay with HCT-15 colon is 64.5%; with HT29 colon it was 73.9%; in the assay on SNB-75 CNS, 0.936% (active); with SNB-19 CNS, 69.6%; with U251 CNS, 53.5%; in the assay on PC-3 prostate it was 24.3%. Besides, the growth with SK-MEL-5 melanoma is 83%; in the assay on UACC-62 melanoma, 46.6%; in the assay with LOX IMVI melanoma it was 69.8%; with SK-MEL-28 melanoma, 77.2%; in the assay on SK-MEL-2 melanoma, 74%; in the assay with EKVX NSCLC, 61%. Also, the growth was 64.8% in the assay with SN12C renal; 24.6% with UO-31 renal; 60% in the assay with TK-10 renal; 72.7% in the assay on ACHN renal; -43.7% (active) with A498 renal; 64.5% in the assay with CCRF-CEM leukemia. In the assay with MOLT-4 leukemia, the growth was 60.5%.

As for `COc1ccc(-c2cn3ccnc3c(-c3ccc4ncn(C5CCCCC5)c4c3)n2)cc1`, the growth in the assay on HCT-15 colon is 21.2%; in the assay with HT29 colon, 7.49% (active); with SNB-75 CNS, -26.3% (active); in the assay on SNB-19 CNS, 31.6%; in the assay with U251 CNS it was 19.1%; in the assay with PC-3 prostate it was 4.78% (active). Moreover, the growth is 7.7% (active) in the assay on SK-MEL-5 melanoma; 34.8% in the assay on UACC-62 melanoma; 30.4% in the assay on LOX IMVI melanoma; 52.3% in the assay with SK-MEL-28 melanoma; 5.74% (active) with SK-MEL-2 melanoma; 43.4% with EKVX NSCLC. In addition, the growth is 36.4% with SN12C renal; 38.5% in the assay with UO-31 renal; 81.5% in the assay with TK-10 renal; 39% in the assay on ACHN renal; -12.3% (active) in the assay with A498 renal; 6.73% (active) in the assay with CCRF-CEM leukemia. Moreover, the growth with MOLT-4 leukemia is 17.2%.

These data come from PubChem BioAssay (NCI).
